Test systems include SR leukemia; RPMI-8226 leukemia; OVCAR-8 ovarian; OVCAR-5 ovarian; OVCAR-4 ovarian; SK-OV-3 ovarian; IGROV1 ovarian; OVCAR-3 ovarian; HS 578T breast; NCI/ADR-RES ovarian; T-47D breast; BT-549 breast; MDA-MB-435 melanoma; SW-620 colon; MCF7 breast; HCT-116 colon; HCC-2998 colon; KM12 colon.
What all share (test): NCI-60 one-dose screen, 48 h (100 = growth as untreated, 0 = no growth, -100 = all killed)
What all share (details): 10 µM unless noted

Each structure is given as a SMILES string. The panel holds about 83,000 compounds, 20% with a hit somewhere; the sample as a whole holds those more often.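 Cell lines were cultured in 96-well plates, exposed to a single compound concentration, and assessed for percent growth 48 hours later.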 Unmarked numbers belong to inactive results. Activity calls are given as the source filed them. How the source made its calls: active means growth percent below 10; inactive means the rest.

In the case of `Cn1cc(-c2nc(N)nnc2-c2c[nH]c3ccc(Br)cc23)c2cc(Br)ccc21`, the growth with SR leukemia was 20.4%; in the test with RPMI-8226 leukemia it was 31.1%; with OVCAR-8 ovarian, 57.8%; in the test with OVCAR-5 ovarian, 79.9%; in the test with OVCAR-4 ovarian, 110%; with SK-OV-3 ovarian, 72.4%. Besides, the growth in the test with IGROV1 ovarian was 43.7%; with OVCAR-3 ovarian it was 26.8%; in the test with HS 578T breast, 76.7%; with NCI/ADR-RES ovarian it was 46.5%; with T-47D breast it was 32.2%; in the test with BT-549 breast, 48.8%. Moreover, the growth was 11.6% in the test with MDA-MB-435 melanoma; 29.2% in the test on SW-620 colon; 30.6% in the test with MCF7 breast; 17.6% in the test with HCT-116 colon; 81.9% in the test on HCC-2998 colon; 27.6% in the test on KM12 colon.
Take `COc1ccc(N2C(=O)c3cc(Cl)ccc3NC2SCc2ccccc2)cc1` (stereo unspecified): the growth is 103% with SR leukemia; 107% in the test on RPMI-8226 leukemia; 94.8% in the test on OVCAR-8 ovarian; 102% in the test on OVCAR-5 ovarian; 94.7% with OVCAR-4 ovarian; 101% in the test with SK-OV-3 ovarian. The growth in the test with IGROV1 ovarian is 99.5%; with OVCAR-3 ovarian, 105%; in the test with HS 578T breast, 106%; in the test on NCI/ADR-RES ovarian it was 99.1%; with T-47D breast, 88.1%; in the test on BT-549 breast, 97.5%. The growth was 94.5% in the test with MDA-MB-435 melanoma; 103% with SW-620 colon; 85.4% in the test with MCF7 breast; 73.8% in the test with HCT-116 colon; 106% in the test on HCC-2998 colon; 96.9% in the test on KM12 colon.
Regarding `Cc1ccc(NC(=O)c2ccc(CN3CCN(C)CC3)cc2)cc1Oc1ccc(-c2[nH]nc3ncnc(N)c23)cc1`, the growth with SR leukemia is 80.2%; with RPMI-8226 leukemia, 75.5%; in the test on OVCAR-8 ovarian, 99.5%; in the test on OVCAR-5 ovarian, 101%; in the test on OVCAR-4 ovarian it was 99.1%; in the test on SK-OV-3 ovarian, 93.7%. The growth with IGROV1 ovarian is 90%; with OVCAR-3 ovarian, 88.4%; in the test with HS 578T breast, 82.8%; in the test on NCI/ADR-RES ovarian, 100%; with T-47D breast, 81.4%; in the test on BT-549 breast it was 93%. The growth was 86.4% in the test on MDA-MB-435 melanoma; 80.2% with SW-620 colon; 35.7% with MCF7 breast; 81.9% with HCT-116 colon; 124% with HCC-2998 colon; 56.3% with KM12 colon.
For `COc1ccccc1-n1cc(C#N)c(N)c1C(=O)c1ccc(Cl)cc1`, the growth in the test on SR leukemia is 23.5%; in the test with RPMI-8226 leukemia, 88.3%; in the test on OVCAR-8 ovarian it was 96.7%; with OVCAR-5 ovarian, 109%; in the test with OVCAR-4 ovarian, 98.2%; in the test on SK-OV-3 ovarian it was 101%. Also, the growth with IGROV1 ovarian is 78%; in the test on OVCAR-3 ovarian, 63.7%; in the test with HS 578T breast, 74.6%; in the test on NCI/ADR-RES ovarian it was 41.1%; in the test with T-47D breast it was 88.3%; in the test with BT-549 breast, 92.7%. For the same molecule, the growth was -16.7% (active) with MDA-MB-435 melanoma; 40.8% in the test with SW-620 colon; 32.3% with MCF7 breast; 63.5% with HCT-116 colon; 68.2% in the test with HCC-2998 colon; 58.2% in the test with KM12 colon.
Turning to `O=C(NCCn1ccnc1)c1ccc(-c2nc3ccc4[nH]ncc4c3c3c2CCCC3)cc1`, the growth with SR leukemia is 2.67% (active); with RPMI-8226 leukemia, 77.6%; with OVCAR-8 ovarian, 77.2%; with OVCAR-5 ovarian, 93.9%; in the test with OVCAR-4 ovarian, 66.3%; in the test with SK-OV-3 ovarian it was 63.1%. The growth is 62.8% in the test with IGROV1 ovarian; 36.7% in the test with OVCAR-3 ovarian; 2.42% (active) in the test on HS 578T breast; 102% with NCI/ADR-RES ovarian; 56% in the test on T-47D breast; 44.2% in the test with BT-549 breast. In addition, the growth with MDA-MB-435 melanoma is -1.93% (active); with SW-620 colon, 57.4%; in the test with MCF7 breast it was 20.5%; with HCT-116 colon, 37%; in the test on HCC-2998 colon, 81.6%; in the test on KM12 colon it was 26%.
On to `CC1(C)[C@@H](O)CC[C@]2(C)[C@H]3CC[C@@H]4[C@H]5[C@H](C(=O)/C=C\c6ccncc6)CC[C@]5(O)CC[C@@]4(C)[C@]3(C)CC[C@@H]12`, for which the growth in the test with SR leukemia was 4.32% (active); in the test with RPMI-8226 leukemia, 12.1%; in the test with OVCAR-8 ovarian, 40.3%; in the test with OVCAR-5 ovarian, 47.5%; in the test with OVCAR-4 ovarian it was 38.5%; with SK-OV-3 ovarian, 113%. Besides, the growth in the test with IGROV1 ovarian is 37.3%; in the test on OVCAR-3 ovarian it was 34.6%; with HS 578T breast, 39.3%; in the test with NCI/ADR-RES ovarian, 25.5%; in the test with T-47D breast it was 68.7%; with BT-549 breast it was 68.2%. In addition, the growth in the test with MDA-MB-435 melanoma was 14.9%; in the test on SW-620 colon, 26.5%; with MCF7 breast, 24.6%; in the test on HCT-116 colon it was 14.9%; in the test with HCC-2998 colon, 77.9%; with KM12 colon it was 39.2%.
For the molecule `Cc1c(Cl)cccc1S(=O)(=O)Nc1ccc2c(c1)C(=O)N(C1CCC(=O)NC1=O)C2=O` (stereo unspecified), the growth in the test with SR leukemia is 97.1%; with RPMI-8226 leukemia it was 84.5%; in the test with OVCAR-8 ovarian, 47.8%; in the test with OVCAR-5 ovarian, 97.3%; in the test on OVCAR-4 ovarian, 69.1%; in the test on SK-OV-3 ovarian, 106%. For the same molecule, the growth with IGROV1 ovarian was 64.1%; in the test on OVCAR-3 ovarian, 105%; in the test on HS 578T breast it was 67.3%; with NCI/ADR-RES ovarian it was 73.3%; in the test with T-47D breast, 44%; in the test on BT-549 breast, 63.9%. Further, the growth in the test on MDA-MB-435 melanoma was 96.2%; in the test with SW-620 colon, 44.8%; in the test on MCF7 breast it was 88.2%; in the test on HCT-116 colon, 107%; in the test with HCC-2998 colon it was 67.9%; in the test with KM12 colon, 92.2%.
